# Tests used:
# Assay in all cases: DAPPL (digital affinity profiling via proximity ligation, sequencing); 10 mM Tris-HCl pH 7.5, 50 mM NaCl, 1 mM DTT, 4% glycerol, room temperature, 30 min; GST-TFs on glutathione beads, 16-mer random dsDNA library, 0.1% formaldehyde crosslink after washing; high values mean tight binding
# Details in all cases: protein: recombinant; tags: N-terminal GST; dsDNA, one strand shown
# FLI1 = biological target: T1, FLI1 (Homo sapiens, UniProt Q01543 1-452)
# T1 sequence: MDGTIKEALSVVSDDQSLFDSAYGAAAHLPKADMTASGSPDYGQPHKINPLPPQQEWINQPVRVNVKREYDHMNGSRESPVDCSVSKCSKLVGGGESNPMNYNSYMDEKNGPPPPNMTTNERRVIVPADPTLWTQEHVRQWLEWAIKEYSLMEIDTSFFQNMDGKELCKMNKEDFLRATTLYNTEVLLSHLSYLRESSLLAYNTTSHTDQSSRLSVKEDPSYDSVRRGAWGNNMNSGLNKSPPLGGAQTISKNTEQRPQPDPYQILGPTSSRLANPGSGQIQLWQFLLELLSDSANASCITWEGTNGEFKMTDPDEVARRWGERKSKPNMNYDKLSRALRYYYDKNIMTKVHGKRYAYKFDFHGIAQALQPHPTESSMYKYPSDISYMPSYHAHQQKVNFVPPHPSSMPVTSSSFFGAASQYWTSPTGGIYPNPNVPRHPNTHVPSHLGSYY
# Outline: (§1)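 After expression in yeast as GST fusions, human transcription factors were bound to glutathione beads, DNA-barcoded and mixed with a tag-only sample. The pools were incubated with 200 nmole of a 16-mer random double-stranded DNA library in Tris/NaCl/DTT/glycerol buffer (30 min, room temperature), washed and crosslinked with 0.1% formaldehyde. Proximity ligation with BsaI/T4 ligase ran for 1 h at 37 °C, before PCR amplification and sequencing on an Illumina NextSeq500. Binding signal is a hexamer's read frequency for a factor divided by its frequency for the tag-only sample.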
# ELK1 = biological target: T2, ELK1 (Homo sapiens, UniProt P19419 1-428)
# T2 sequence: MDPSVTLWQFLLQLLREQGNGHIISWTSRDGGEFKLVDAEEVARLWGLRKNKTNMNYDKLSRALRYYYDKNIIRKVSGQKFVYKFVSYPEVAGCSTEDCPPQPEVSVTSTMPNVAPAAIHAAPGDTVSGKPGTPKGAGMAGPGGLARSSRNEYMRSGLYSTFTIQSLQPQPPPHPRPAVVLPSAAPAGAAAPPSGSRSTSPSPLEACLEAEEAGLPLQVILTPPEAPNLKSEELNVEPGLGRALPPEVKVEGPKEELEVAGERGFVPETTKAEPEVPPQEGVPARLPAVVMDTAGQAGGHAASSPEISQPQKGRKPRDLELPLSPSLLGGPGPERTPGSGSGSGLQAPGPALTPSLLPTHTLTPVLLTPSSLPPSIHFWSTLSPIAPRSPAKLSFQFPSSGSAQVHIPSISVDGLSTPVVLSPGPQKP
# Outline: as §1
# GABPA = biological target: T3, GABPA (Homo sapiens, UniProt Q06546 1-454)
# T3 sequence: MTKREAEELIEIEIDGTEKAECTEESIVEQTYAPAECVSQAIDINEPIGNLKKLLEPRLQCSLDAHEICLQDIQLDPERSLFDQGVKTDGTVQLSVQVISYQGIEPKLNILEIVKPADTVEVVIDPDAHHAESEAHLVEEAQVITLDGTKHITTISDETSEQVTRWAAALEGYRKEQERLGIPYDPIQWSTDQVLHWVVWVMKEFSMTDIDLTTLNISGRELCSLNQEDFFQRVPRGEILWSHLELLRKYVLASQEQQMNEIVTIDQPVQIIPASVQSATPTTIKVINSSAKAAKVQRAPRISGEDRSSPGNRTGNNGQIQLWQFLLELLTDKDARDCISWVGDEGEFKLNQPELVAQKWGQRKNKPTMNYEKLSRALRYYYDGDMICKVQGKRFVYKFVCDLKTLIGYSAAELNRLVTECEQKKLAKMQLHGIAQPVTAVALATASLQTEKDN
# Outline: as §1
# ERG = biological target: T4, ERG (Homo sapiens, UniProt P11308 1-479)
# T4 sequence: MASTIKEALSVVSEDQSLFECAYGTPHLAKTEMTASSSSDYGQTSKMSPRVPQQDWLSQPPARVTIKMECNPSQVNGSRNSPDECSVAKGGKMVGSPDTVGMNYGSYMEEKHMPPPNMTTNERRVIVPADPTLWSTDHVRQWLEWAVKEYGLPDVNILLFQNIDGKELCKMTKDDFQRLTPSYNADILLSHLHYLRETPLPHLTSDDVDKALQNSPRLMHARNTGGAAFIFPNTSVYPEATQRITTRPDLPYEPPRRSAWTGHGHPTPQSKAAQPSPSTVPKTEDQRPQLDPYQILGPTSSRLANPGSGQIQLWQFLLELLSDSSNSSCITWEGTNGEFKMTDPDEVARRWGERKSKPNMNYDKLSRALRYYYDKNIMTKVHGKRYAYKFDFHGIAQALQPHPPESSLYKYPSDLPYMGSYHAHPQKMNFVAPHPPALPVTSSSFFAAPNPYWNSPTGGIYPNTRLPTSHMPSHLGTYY
# Outline: as §1
# ELF1 = ELF1 (Homo sapiens, UniProt P32519 1-619)
# Outline: as §1
# EHF = biological target: T5, EHF (Homo sapiens, UniProt Q9NZC4 1-300)
# T5 sequence: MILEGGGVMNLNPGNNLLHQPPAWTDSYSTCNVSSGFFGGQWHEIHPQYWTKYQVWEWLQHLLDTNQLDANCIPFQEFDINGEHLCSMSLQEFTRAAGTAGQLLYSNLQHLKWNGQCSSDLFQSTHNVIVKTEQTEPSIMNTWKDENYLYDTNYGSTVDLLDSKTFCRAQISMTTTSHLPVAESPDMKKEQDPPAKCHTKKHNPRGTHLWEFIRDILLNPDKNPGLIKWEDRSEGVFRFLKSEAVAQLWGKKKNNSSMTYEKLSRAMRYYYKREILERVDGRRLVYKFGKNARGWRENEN
# Outline: as §1
# SPI1 = SPI1 (Homo sapiens, UniProt P17947 1-270)
# Outline: as §1
# SPIB = SPIB (Homo sapiens, UniProt Q01892 1-262)
# Outline: as §1
# ELK3 = biological target: T6, ELK3 (Homo sapiens, UniProt P41970 1-407)
# T6 sequence: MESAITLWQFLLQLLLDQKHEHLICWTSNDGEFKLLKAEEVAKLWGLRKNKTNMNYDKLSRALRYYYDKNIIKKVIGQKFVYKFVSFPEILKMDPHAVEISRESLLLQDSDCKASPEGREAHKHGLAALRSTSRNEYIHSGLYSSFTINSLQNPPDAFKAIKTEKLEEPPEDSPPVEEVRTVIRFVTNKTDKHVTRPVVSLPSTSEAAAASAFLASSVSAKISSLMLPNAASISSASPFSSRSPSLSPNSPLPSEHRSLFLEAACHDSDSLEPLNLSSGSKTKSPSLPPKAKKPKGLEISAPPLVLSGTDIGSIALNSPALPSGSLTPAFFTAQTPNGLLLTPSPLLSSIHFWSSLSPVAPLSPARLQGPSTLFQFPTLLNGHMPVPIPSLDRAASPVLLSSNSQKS
# Outline: as §1
# ELF1, sequence (P32519 whole entry): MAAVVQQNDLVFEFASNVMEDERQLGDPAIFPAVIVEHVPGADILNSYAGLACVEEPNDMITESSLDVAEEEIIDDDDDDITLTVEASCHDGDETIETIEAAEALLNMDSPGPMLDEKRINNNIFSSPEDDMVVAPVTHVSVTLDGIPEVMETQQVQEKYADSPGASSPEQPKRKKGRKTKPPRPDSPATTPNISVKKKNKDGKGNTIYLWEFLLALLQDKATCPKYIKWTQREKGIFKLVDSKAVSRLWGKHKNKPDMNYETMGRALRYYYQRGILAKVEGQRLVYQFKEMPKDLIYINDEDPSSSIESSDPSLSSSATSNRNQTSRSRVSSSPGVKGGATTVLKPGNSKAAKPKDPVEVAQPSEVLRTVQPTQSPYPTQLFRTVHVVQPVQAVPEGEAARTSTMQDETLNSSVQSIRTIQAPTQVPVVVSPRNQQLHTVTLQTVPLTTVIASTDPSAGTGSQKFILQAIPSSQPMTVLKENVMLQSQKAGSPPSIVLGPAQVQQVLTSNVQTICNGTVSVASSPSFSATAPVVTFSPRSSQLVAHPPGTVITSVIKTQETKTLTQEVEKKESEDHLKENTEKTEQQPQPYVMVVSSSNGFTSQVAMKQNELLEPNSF
# SPIB, sequence (Q01892 whole entry): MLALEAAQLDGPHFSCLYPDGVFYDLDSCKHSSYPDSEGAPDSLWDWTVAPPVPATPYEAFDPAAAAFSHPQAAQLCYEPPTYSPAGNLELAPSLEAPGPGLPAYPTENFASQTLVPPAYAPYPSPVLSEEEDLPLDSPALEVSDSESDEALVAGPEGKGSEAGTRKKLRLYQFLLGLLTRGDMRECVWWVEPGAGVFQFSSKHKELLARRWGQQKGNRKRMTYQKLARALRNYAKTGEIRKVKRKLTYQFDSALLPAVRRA
Sequence,binding signal (FLI1),binding signal (ELK1),binding signal (GABPA),binding signal (ERG),binding signal (ELF1),binding signal (EHF),binding signal (SPI1),binding signal (SPIB),binding signal (ELK3)
GAACTC,"1.28 fold enrichment (6-mer frequency, TF over GST control)","1.22 fold enrichment (6-mer frequency, TF over GST control)","1.31 fold enrichment (6-mer frequency, TF over GST control)","1.26 fold enrichment (6-mer frequency, TF over GST control)","1.29 fold enrichment (6-mer frequency, TF over GST control)","1.28 fold enrichment (6-mer frequency, TF over GST control)","1.39 fold enrichment (6-mer frequency, TF over GST control)","1.28 fold enrichment (6-mer frequency, TF over GST control)","1.33 fold enrichment (6-mer frequency, TF over GST control)"
GTTAAC,"1.04 fold enrichment (6-mer frequency, TF over GST control)","1.22 fold enrichment (6-mer frequency, TF over GST control)","1.13 fold enrichment (6-mer frequency, TF over GST control)","1.15 fold enrichment (6-mer frequency, TF over GST control)","1.14 fold enrichment (6-mer frequency, TF over GST control)","1.11 fold enrichment (6-mer frequency, TF over GST control)","1.15 fold enrichment (6-mer frequency, TF over GST control)","1.12 fold enrichment (6-mer frequency, TF over GST control)","1.23 fold enrichment (6-mer frequency, TF over GST control)"
TTTCGT,"1.31 fold enrichment (6-mer frequency, TF over GST control)","1.38 fold enrichment (6-mer frequency, TF over GST control)","1.37 fold enrichment (6-mer frequency, TF over GST control)","1.23 fold enrichment (6-mer frequency, TF over GST control)","1.41 fold enrichment (6-mer frequency, TF over GST control)","1.46 fold enrichment (6-mer frequency, TF over GST control)","1.27 fold enrichment (6-mer frequency, TF over GST control)","1.47 fold enrichment (6-mer frequency, TF over GST control)","1.25 fold enrichment (6-mer frequency, TF over GST control)"
GCTCAC,"1.37 fold enrichment (6-mer frequency, TF over GST control)","1.51 fold enrichment (6-mer frequency, TF over GST control)","1.65 fold enrichment (6-mer frequency, TF over GST control)","1.51 fold enrichment (6-mer frequency, TF over GST control)","1.49 fold enrichment (6-mer frequency, TF over GST control)","1.51 fold enrichment (6-mer frequency, TF over GST control)","1.41 fold enrichment (6-mer frequency, TF over GST control)","1.44 fold enrichment (6-mer frequency, TF over GST control)","1.32 fold enrichment (6-mer frequency, TF over GST control)"

# From PMC7862700, “An all-to-all approach to the identification of sequence-specific readers for epigenetic DNA modifications on cytosine”
